# Source: the supplement of paper PMC6555819
# What was measured:
# Assay in all cases: PBM binding z-score (relative to random genomic background probes); higher = stronger binding; sequences stand for … in GC…GCGATTGACAGCGTAGAATGAAGG
# [1] = tested on: FXR:RXRa (NR concentration 270 nM, RXRa partner concentration 90 nM)
# In short: (§1)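 Scanned fluorescence from custom Agilent 4×180K protein-binding microarrays was regression-normalized. Binding z-scores use random background probes as reference. Ligand-free nuclear receptor dimers were incubated on the arrays for 1 h and detected with antibodies against each partner (one per run).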
# [2] = tested on: LXRa:RXRa (NR concentration 270 nM, RXRa partner concentration 90 nM)
# In short: as §1
# [3] = tested on: LXRa homodimer (NR concentration 270 nM)
# In short: as §1
# [4] = tested on: LXRb:RXRa (NR concentration 270 nM, RXRa partner concentration 90 nM)
# In short: as §1
# [5] = tested on: LXRb homodimer (NR concentration 270 nM)
# In short: as §1
# [6] = tested on: PPARa:RXRa (NR concentration 270 nM, RXRa partner concentration 90 nM)
# In short: as §1
# [7] = tested on: PPARg:RXRa (NR concentration 180 nM, RXRa partner concentration 90 nM)
# In short: as §1
# [8] = tested on: PPARg:RXRa 270nM:90nM, anti-RXR (NR concentration 270 nM, RXRa partner concentration 90 nM)
# In short: as §1
# [9] = tested on: PPARg:RXRa 30nM:10nM, anti-RXR (NR concentration 30 nM, RXRa partner concentration 10 nM)
# In short: as §1
# [10] = tested on: PPARg:RXRa 90nM:30nM, anti-RXR (NR concentration 90 nM, RXRa partner concentration 30 nM)
# In short: as §1
# [11] = tested on: PPARg:RXRa DBDmut IVT, anti-RXR (DBD mutation: RXRa K156A/R161A, NR concentration 270 nM, RXRa partner concentration 90 nM)
# In short: as §1
# [12] = tested on: PPARg:RXRa IVT, anti-PPARg (NR concentration 270 nM, RXRa partner concentration 90 nM)
# In short: as §1
# [13] = tested on: PPARg DBDmut:RXRa IVT, anti-PPARg (DBD mutation: PPARg1 K132A/R137A, NR concentration 270 nM, RXRa partner concentration 90 nM)
# In short: as §1
# [14] = tested on: PPARg DBDmut IVT, anti-PPARg (DBD mutation: PPARg1 K132A/R137A, NR concentration 270 nM)
# In short: as §1
# [15] = tested on: PPARg homodimer (NR concentration 180 nM)
# In short: as §1
# [16] = tested on: PXR:RXRa (NR concentration 270 nM, RXRa partner concentration 90 nM)
# In short: as §1
# [17] = tested on: PXR homodimer (NR concentration 270 nM)
# In short: as §1
# [18] = tested on: RARa:RXR (NR concentration 270 nM, RXRa partner concentration 90 nM)
# In short: as §1
# [19] = tested on: RARa homodimer (NR concentration 270 nM)
# In short: as §1
# [20] = tested on: RARb:RXRa (NR concentration 270 nM, RXRa partner concentration 90 nM)
# In short: as §1
Sequence,PBM binding z-score [1],PBM binding z-score [2],PBM binding z-score [3],PBM binding z-score [4],PBM binding z-score [5],PBM binding z-score [6],PBM binding z-score [7],PBM binding z-score [8],PBM binding z-score [9],PBM binding z-score [10],PBM binding z-score [11],PBM binding z-score [12],PBM binding z-score [13],PBM binding z-score [14],PBM binding z-score [15],PBM binding z-score [16],PBM binding z-score [17],PBM binding z-score [18],PBM binding z-score [19],PBM binding z-score [20]
CAGACTGGGGCAGAAAGGTTACCATACCATCCGG,1.11,1.5,-0.0304,1.4,0.122,2.53,2.23,3.3,1.29,2.79,2.77,3.01,-0.514,-0.142,2.11,1.39,-0.052,2.24,0.536,2.04
CCTAGTAGGCCAATCTGGGTCACTCAAGGCTTGA,0.701,1.69,-0.399,1.2,-0.38,3.58,3.41,3.08,0.257,2.26,6.2,6.35,0.0197,-0.994,0.502,1.07,-0.356,1.39,-0.858,1.78
TCATATAGGTAAAGGTGAGAGTCGAACGATATGA,0.752,0.731,-0.322,1.01,-0.291,2.5,3.11,4.06,4.06,3.83,4.15,4,1.24,1.62,0.906,0.649,0.0264,1.29,0.387,1.69
CCAGACAGCTGAGAAGGTAACTCAGCCTCGATTA,-0.225,-0.563,-0.25,-0.499,-0.831,-0.574,-0.129,-0.555,-0.623,-0.881,-0.628,-0.629,-0.497,-0.867,0.219,-0.733,0.0352,-0.488,-0.132,-1.71
CCTACTGGGCCATTCAGAGGTCATGGATCATATG,2.57,4.16,5.17,3.61,-0.202,4.54,2.64,3.6,1.23,3.29,4.14,4.64,0.856,0.389,2.93,4.92,0.765,5.46,0.962,3.19
TCATATTGGTAAATGCTAGGTGAAAGTCCGATCT,0.86,0.817,0.679,0.796,0.681,0.861,0.033,1.9,3.55,2.76,2.35,0.751,1.11,1.6,1.32,0.588,0.616,0.882,1.3,0.404
CTGGAAAGGTCGTGCTCAGGTGAGTATACCAAAC,5.25,3.35,-0.219,2.7,-0.505,4.7,2.63,3.81,1.04,2.24,0.634,1.35,-0.0196,0.149,1.33,3.07,-0.203,4.31,-0.374,3.59
CGTCCAATGTCAGAGAGGTCAGTGAATGCCGAGT,2.31,2.29,1.37,2.24,0.168,2.69,0.78,1.62,0.224,1.18,0.575,1.22,-0.469,-0.584,3.15,3.48,2.28,3.16,1.47,3.42
TCTTGTAGATCAAGCAGGTTAAGAAGGCCTGAGT,0.0541,0.0936,-0.218,0.226,-0.745,0.84,-0.304,1.15,2.45,1.9,1.58,0.43,0.564,0.0402,0.079,0.386,0.0272,0.642,-0.212,0.128
